PubChem BioAssay AID1964107 (National Center for Advancing Translational Sciences (NCATS), 2024)
“And” between values parts separate entries of the source, which are not always exact repeats. Equal entries are not always repeated. Among all 31,000 compounds or so, about 360 (1.2%) were called active. Roughly 8% stayed inconclusive and do not appear here. Calls come from the whole dose curve. The sample as a whole holds a higher share of actives than the screen did.

Target: Polyprotein P1234 (Chikungunya virus (strain S27-African prototype)) (UniProt Q8JUX6)
Experiment: Primary qHTS for inhibitors of NSP2Pro chikungunya virus (CHIKV); note: nearly all actives have a fitted effect of over 60% in size
Settings: FRET peptide cleavage, fluorescence 1 h; series mostly up to 24.9 µM; activity change, negative = inhibition: at the top concentration
Summary of the method: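 Enzyme 150 nM, substrate 2.5 uM (both final); Tris-HCl 10 mM pH 8.0 + 0.01% Tween 20; cpd up to 25 uM, 7 pts; 15 min preinc., 1 h RT; fluorescence ex 525/em 598.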
% is set by controls: 0 for no effect and ±100 for the full control effect; potency is the fitted concentration of half-maximal effect.

Chain of Polyprotein P1234 (Chikungunya virus (strain S27-African prototype)) (Q8JUX6 whole entry, looked up): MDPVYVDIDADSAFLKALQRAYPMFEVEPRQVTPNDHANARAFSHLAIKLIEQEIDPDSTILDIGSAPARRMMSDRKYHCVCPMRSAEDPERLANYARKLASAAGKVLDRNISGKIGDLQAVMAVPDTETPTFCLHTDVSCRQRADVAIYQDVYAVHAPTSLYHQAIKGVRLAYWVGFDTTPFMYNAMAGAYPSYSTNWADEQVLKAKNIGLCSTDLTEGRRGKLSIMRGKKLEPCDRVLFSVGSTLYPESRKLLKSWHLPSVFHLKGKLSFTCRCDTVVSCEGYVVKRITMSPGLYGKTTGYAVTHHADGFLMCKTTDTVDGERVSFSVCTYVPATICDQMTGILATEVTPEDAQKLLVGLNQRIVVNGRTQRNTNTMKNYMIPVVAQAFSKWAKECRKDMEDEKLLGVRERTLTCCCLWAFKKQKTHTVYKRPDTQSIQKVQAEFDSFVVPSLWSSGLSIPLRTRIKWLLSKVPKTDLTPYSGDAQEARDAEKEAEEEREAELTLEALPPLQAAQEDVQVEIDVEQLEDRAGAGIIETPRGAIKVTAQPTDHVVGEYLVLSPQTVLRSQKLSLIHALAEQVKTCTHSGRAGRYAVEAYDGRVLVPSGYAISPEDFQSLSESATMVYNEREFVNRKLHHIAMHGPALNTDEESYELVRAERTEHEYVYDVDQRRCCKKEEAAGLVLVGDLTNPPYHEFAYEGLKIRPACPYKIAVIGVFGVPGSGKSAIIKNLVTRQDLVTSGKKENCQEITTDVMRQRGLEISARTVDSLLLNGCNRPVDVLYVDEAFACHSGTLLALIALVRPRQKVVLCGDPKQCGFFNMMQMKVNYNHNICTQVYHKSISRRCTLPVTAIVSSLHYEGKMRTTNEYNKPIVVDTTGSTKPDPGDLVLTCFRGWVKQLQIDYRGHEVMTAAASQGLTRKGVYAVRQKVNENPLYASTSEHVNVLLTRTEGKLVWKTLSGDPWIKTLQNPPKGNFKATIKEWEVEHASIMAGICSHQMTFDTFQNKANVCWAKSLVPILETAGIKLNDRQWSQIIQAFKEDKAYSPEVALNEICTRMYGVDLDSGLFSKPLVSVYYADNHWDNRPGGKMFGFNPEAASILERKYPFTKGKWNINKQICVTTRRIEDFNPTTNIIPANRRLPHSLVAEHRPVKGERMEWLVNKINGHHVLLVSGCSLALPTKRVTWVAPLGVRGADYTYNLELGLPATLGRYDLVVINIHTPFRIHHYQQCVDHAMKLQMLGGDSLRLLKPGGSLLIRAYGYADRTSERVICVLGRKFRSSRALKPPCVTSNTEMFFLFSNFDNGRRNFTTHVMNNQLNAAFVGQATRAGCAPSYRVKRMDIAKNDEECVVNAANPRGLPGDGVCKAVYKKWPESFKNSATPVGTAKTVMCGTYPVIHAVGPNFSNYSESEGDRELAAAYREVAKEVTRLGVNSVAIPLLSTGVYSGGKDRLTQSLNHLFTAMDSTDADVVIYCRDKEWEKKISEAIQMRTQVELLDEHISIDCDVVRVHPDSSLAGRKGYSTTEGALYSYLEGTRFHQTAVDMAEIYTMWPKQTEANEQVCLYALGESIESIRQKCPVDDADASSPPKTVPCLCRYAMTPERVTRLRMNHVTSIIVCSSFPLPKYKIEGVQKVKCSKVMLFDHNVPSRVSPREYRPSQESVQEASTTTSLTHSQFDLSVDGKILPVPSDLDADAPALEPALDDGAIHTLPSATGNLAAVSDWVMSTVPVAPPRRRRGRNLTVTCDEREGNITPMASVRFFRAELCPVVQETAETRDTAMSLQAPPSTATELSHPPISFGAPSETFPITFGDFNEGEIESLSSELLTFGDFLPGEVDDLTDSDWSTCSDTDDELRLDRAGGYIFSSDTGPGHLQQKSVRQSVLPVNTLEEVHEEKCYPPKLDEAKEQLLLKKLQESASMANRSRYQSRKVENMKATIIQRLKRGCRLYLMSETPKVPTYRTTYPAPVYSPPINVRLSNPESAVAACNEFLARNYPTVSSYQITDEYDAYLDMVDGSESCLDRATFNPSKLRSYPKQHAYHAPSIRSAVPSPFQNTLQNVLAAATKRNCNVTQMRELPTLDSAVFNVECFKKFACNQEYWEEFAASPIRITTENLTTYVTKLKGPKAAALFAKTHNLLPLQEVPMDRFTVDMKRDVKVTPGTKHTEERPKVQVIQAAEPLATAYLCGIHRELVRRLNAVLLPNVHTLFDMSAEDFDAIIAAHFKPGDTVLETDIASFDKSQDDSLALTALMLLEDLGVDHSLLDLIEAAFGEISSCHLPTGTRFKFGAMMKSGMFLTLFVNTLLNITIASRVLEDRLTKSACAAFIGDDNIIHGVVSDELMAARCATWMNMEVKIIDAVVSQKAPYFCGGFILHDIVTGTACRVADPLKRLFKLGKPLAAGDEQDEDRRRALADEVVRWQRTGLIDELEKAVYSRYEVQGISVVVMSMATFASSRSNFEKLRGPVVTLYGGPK

Structure (SMILES) | outcome | activity change, negative = inhibition | Potency
CCCN1CCc2nc(N3CCN(C)CC3)ncc2C1 | – | 20.9% (inactive) | –
CCCN=C1S/C(=C\c2ccc(OC[C@H](O)CO)c(Cl)c2)C(=O)N1c1ccccc1C | inactive | – | –
Oc1ccc2c3c1O[C@H]1c4[nH]c5c(N=C=S)cccc5c4C[C@@]4(O)[C@@H](C2)N(CC2CC2)CC[C@]314 | – | 0.0256% (inactive) | –
COc1ccc(-c2ccccc2C(=O)NCC#N)nn1 | inactive [at 39.2 µM] | – | –
CCS(=O)(=O)N1CCc2cc(C(=O)NCc3ccc(OC)cc3)ccc21 | – | -17.8% (inactive) | –
CCOc1ccc(NC(=O)Cn2c(C)ccc(C#N)c2=O)cc1 | – | 1.17% (inactive) | –
Cc1ccc(CNC(=O)CSC2=Nc3ccccc3C3=NC(C)C(=O)N23)cc1 (stereo not drawn) | – | -15% (inactive) | –
Cc1nc(CNC(=O)[C@H]2CCC[C@@H](O)C2)nc2c1CCCC2 | – | 1% (inactive) | –
CNC(=O)[C@@H]1C[C@@H](O)CN1C1CCN(C(=O)C2(c3ccccc3)CC2)CC1 | – | -7.73% (inactive) | –
CC1CCN(S(=O)(=O)c2ccc3c(ccn3CCC(=O)NCc3ccc(N(C)C)cc3)c2)CC1 | – | -2.09% (inactive) | –
Cc1cc(C(=O)NC2CC(c3cc(=O)[nH]cn3)C2)cc(S(N)(=O)=O)c1C (stereo not drawn) | – | 1.79% (inactive) | –
C=C1C(=O)OC2C=C(C)CC/C=C(\CO)CC(O)C12 (stereo not drawn) | – | 7.09% (inactive) | –
Cc1nc(C)c(-c2ccc3ncnc(N(C)Cc4sccc4C)c3c2)s1 | – | 3.77% (inactive) | –
Clc1ccccc1CSc1nncn2c1cc1occc12 | – | -10.5% (inactive) | –
Cc1ccc(Cl)cc1NC(=O)C1CCCN(c2cnccn2)C1 (stereo not drawn) | – | -12.4% (inactive) | –
Cc1ccc(-c2ccc(=O)n(CCNC(C)c3ccco3)n2)cc1 (stereo not drawn) | – | -11.9% (inactive) | –
Cc1cccc(NC(=O)CSc2ncc(-c3ccccc3)[nH]2)c1C | – | -16.9% (inactive) | –
CC1(C)[C@H](Cc2cc(-c3ccccc3)on2)C[C@@H]1NCC1CC1 | inactive [at 39.2 µM] | – | –
O=C(NCC(c1ccco1)S(=O)(=O)c1cccs1)c1ccc(F)cc1 (stereo not drawn) | – | -9.32% (inactive) | –

Structure (SMILES) | outcome | activity change, negative = inhibition | Potency
Cc1cccc(Nc2nc(C)nc(N)c2S(=O)(=O)c2ccccc2)c1 | – | 5.91% (inactive) | –
COC([CH2][Hg])CNC(=O)c1ccccc1OCC(=O)O (stereo not drawn) | – | – | 1.49 µM (active)
Cc1cc(-c2ccc(C)c(S(=O)(=O)N3c4ccccc4CC3C)c2)on1 (stereo not drawn) | – | -5.69% (inactive) | –
O=C(NCC(c1ccc2c(c1)OCO2)N1CCN(c2ccccc2)CC1)C(=O)Nc1ccccc1F (stereo not drawn) | – | -7.61% (inactive) | –
Cc1ccc(Cl)cc1NC(=O)/C(C#N)=C\c1cn(Cc2ccc(F)cc2)c2ccccc12 | – | -21.6% (inactive) | –
CCN(c1ncnc2c1cnn2-c1ccc(C)cc1)C1CCCCC1 | – | -18.5% (inactive) | –
COc1ccc(CCn2cc3c(c2-c2ccc(Br)cc2)c(=O)n(C)c(=O)n3C)cc1OC | inactive | – | –
N#CSc1cc(SC#N)c(N)nc1N | – | – | 664 nM (active) and 351 nM (active) and 1.24 µM (active)
COc1ccc(CN2CCN(CCCSc3cc(C(C)(C)C)c(O)c(C(C)(C)C)c3)CC2)c(OC)c1OC | – | 11.3% [at 5.1 µM] (inactive) | –
CCOC(=O)c1ccc(NC(=O)C2CC(=O)N(c3ccc(C(C)C)cc3)C2)cc1 (stereo not drawn) | – | -20.5% (inactive) | –
CCOC(=O)N1CCc2c(sc3c2c(=O)n(Cc2ccccc2)c(=O)n3CC(=O)Nc2cccc(C)c2)C1 | – | -10.2% (inactive) | –
COc1ccc(-c2ccc3ncn(C4CC4)c(=O)c3n2)cn1 | – | -5.28% [at 39.2 µM] (inactive) | –
CS(=O)(=O)c1ccc(OC[C@H]2C[C@@H](NC(=O)c3ccccc3)[C@H](O)[C@@H]2O)cc1 | inactive [at 39.2 µM] | – | –
NC(=O)CN1CC2(CCC1=O)CCN(C[C@@H](O)CO)CC2 | – | -3.19% (inactive) | –
O=c1cc(-c2cccnc2)oc2c(-c3cccc(CO)c3)nccc12 | – | -7.39% [at 39.2 µM] (inactive) | –
CCCNC(=O)C(CC)n1nc(CC)n2c(cc3oc(C)cc32)c1=O (stereo not drawn) | – | -23% (inactive) | –
Cc1ccsc1C(=O)C1CCCN(Cc2ccc(OC(C)C)c(CO)c2)C1 (stereo not drawn) | inactive | – | –
Cc1ccc(OCCn2c(CCNC(=O)c3ccccc3)nc3ccccc32)cc1 | – | -8.68% (inactive) | –
O=C(Cn1c(=O)n(-c2ccc(F)cc2)c(=O)c2sccc21)Nc1cccc(C(F)(F)F)c1 | – | 8.21% (inactive) | –
